The list is not random: actives were taken first. Their share in the collection is about 9.4%.
SARS PLP yeast – qHTS of Yeast-based Assay for SARS-CoV PLP | S. cerevisiae expressing SARS-CoV PLpro, growth rescue | Potency, µM (highest dose often 32.9 µM), actives largely listed as activators | 0.19% of 330,000 active; calls by dose curve; also: nearly all actives have a fitted effect of over 55% in size
Pf growth 48h – Primary qHTS for delayed death inhibitors of the malarial parasite plastid, 48 hour incubation; P. falciparum luciferase growth in erythrocytes, 48 h; Potency, µM (highest dose often 28.7 µM), usual class: inhibitors; 5.9% of 310,000 active; AID 504832, 2011
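Luminescence readout; reporter = integrated firefly luciferase in P. falciparum. RBC culture at 2% hematocrit, 0.1% parasitemia final, 37 C/5% CO2; decreased signal taken as growth inhibition.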
AMA1 RON2 block – qHTS for Inhibitors of AMA1-RON; Towards Development of Antimalarial Drug Lead: Primary Screen. AID 720542, 2013. AlphaScreen AMA1-biotinylated RON2 peptide binding. 0.2% of 360,000 active. Potency, µM (highest dose often 58.2 µM), hits mostly inhibitors; also: nearly all actives have a fitted effect of over 45% in size
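AMA1 (3D7) with his tag at 25 nM final met compounds first, then biotinylated RON2 peptide at 25 nM; detection used donor plus acceptor beads, 10 µg/mL apiece, read by AlphaScreen after 30 min at room temperature.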
Pf growth 96h – Primary qHTS for delayed death inhibitors of the malarial parasite plastid, 96 hour incubation; P. falciparum luciferase reporter growth, 96 h; Potency, µM (titrated, usually from 28.7 µM), actives largely listed as inhibitors; 6.9% of 320,000 active; AID 504834, 2011
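Two-generation exposure (96 h) targets delayed-death phenotype. Reporter parasites carrying integrated firefly luciferase, in red cells at 2% hematocrit and 0.05% parasitemia final, kept at 37 C, 5% CO2; luminescence loss indicates inhibition.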
Numbers stand for hits; n = inactive; u = inconclusive; x = no result shown; [ ] = another dose, or the depositor's remark. Unless noted, calls follow the shape of the dose curve; as a rule, active = well fitted curve in the direction sought with a large enough effect; inconclusive = small, poorly fitted or top-dose-only effect, or another doubt; inactive = no such curve, though single readings can be large; an effect the other way counts as inactive or inconclusive.

SMILES	SARS PLP yeast	Pf growth 48h	AMA1 RON2 block	Pf growth 96h
Cc1cc(C)nc(NC(=NCCc2c[nH]c3ccccc23)NC(=O)C(C)(C)C)n1	n	10µM	n	4.7µM
NNC(=O)CNC(c1ccccc1)c1cc(Br)ccc1NC(=O)c1cccc(Cl)c1 (stereo not drawn)	n	13µM	n	u
Cc1ccccc1C(=O)N1Cc2cnnn2-c2ccccc2C1C#N (stereo not drawn)	x	x	n	x
CCOC(=O)c1cnc2c(cnn2C)c1Oc1ccc(OC)cc1	n	u	n	u
CCOC(=O)c1sc(=S)n(-c2ccccc2)c1C	n	n	n	n
S=c1[nH]nc(Nc2cccc(Cl)c2)s1	n	n	n	n
Cc1cc(C)c2c(CN3CCC(C)CC3)cc(=O)oc2c1C	n	u	n	n
Cc1cc(Br)cc(C)c1OCC(=O)NNC(=O)CCC(=O)NCc1ccccc1	n	n	n	n
CCOC(=O)c1c(C)[nH]c2cc(Br)c(O)cc12	n	x	n	x
Cc1c(C(=O)c2ccc(Cl)cc2[N+](=O)[O-])c2ccccn2c1CCC#N	n	n	n[2.32 µM]	n
FC(F)(F)c1cccc(NC(=S)Nc2ccc(Cl)cc2Cl)c1	n	u	n	u
COc1cc(NC(=O)c2ccccc2)ccc1NC(=O)c1cc2ccccc2o1	n	x	n	n
Cc1cccc(NC(=O)c2ccccc2Br)n1	n	x	n	12µM
C=CCn1c2ccccc2c(=O)c2cc(C#Cc3cc(OC)cc(OC)c3)ccc21	n	12µM	n	u
O=C(NCc1ccccn1)Nc1ccc(F)cc1F	n	n	n	n
CN(C)CCCn1c(=S)[nH]c2ccccc2c1=O	n	n	n	n
NC(=O)[C@@H]1CSSCCC(=O)N[C@@H](CCCCN=C(N)N)C(=O)NCC(=O)N[C@@H](CC(=O)O)C(=O)N[C@@H](Cc2c[nH]c3ccccc23)C(=O)N2CCC[C@H]2C(=O)N1	x	n	x	n
COc1ccc(C(CCNCc2ccc(N(C)C)cc2)c2ccccc2OC)cc1 (stereo not drawn)	n	u	12.6µM	u
O=c1cc(CO)occ1OCc1cccc(C(F)(F)F)c1	n	n	n	n
CCC(C)NC(=O)CSC1=Nc2ccccc2C2=NC(CC(=O)NCc3ccc(F)cc3)C(=O)N12 (stereo not drawn)	n	13.1µM	n	u
COc1ccc(OC)c(N2C(N)=NC(N)=NC23CCCC3)c1	n	n	n	n
CO/N=C\CC(=O)Nc1ccc(Cl)c(Cl)c1	n	n	n	n
CCOc1cc(CNc2ccc(N3CCCC3)cc2)cc(Cl)c1OC	n	2.9µM	20µM	5.2µM
COc1ccc(C(CCNCc2ccc(OC(C)C)cc2)c2ccccc2OC)cc1 (stereo not drawn)	n	11.7µM	n	11.7µM
CCS(=O)(=O)N1CCC(C(=O)NCCc2ccccc2)CC1	n	n	n	1.5µM
SMILES	SARS PLP yeast	Pf growth 48h	AMA1 RON2 block	Pf growth 96h
Cc1ncc(CO)c2c1Oc1nc(-c3ccccc3)nc(SCC(=O)N3CCCCC3)c1C2	n	u	n	u
CCCC[N+]12C3C[C@H](C4[C@H](O)[C@]5(C[C@@H]41)c1ccccc1N(C)[C@@H]35)[C@H](CC)[C@H]2O (stereo partly drawn)	n	13.1µM	n	u
Cc1cccc(C(=O)N2CCN(c3ccc([N+](=O)[O-])c(NCc4ccco4)c3)CC2)c1	n	u	u	12µM
O=C(C[C@H]1C(=O)N(CCc2ccccc2)C[C@@H]1Cc1ccccc1)Nc1ccc(Br)cc1	x	x	n	x
O=C(c1csc(Nc2cccc3ccccc23)n1)N1CCCC1	n	u	n	u
CCN(CC)CCC(=O)N1c2ccccc2CCc2ccc(NC(=O)OC)cc21	n	n	n	u
COc1cc(/C=C(\C#N)c2nc3ccccc3[nH]2)cc(Br)c1OCc1ccccc1	n	2.9µM	n	n
CC(C)n1cnc2c(N(C)c3ccccc3)nc(N(CCN(C)C)Cc3ccccc3)nc21	n	4.65µM	u	0.928µM
N#Cc1nc(COc2ccc(Cl)cc2)oc1NCc1ccc2c(c1)OCO2	n	x	n	10.4µM
CCOc1ccc(N(CC(=O)NCCOc2ccc(C)cc2)S(=O)(=O)c2ccccc2)cc1	n	10.4µM	n	u
CCCOc1cc(N(CC)CC)ccc1/C=C(/C#N)c1nc2ccc(C)cc2[nH]1	n	7.4µM	n	2.6µM
COc1cccc(C(=O)/C=C/Nc2ccc(S(=O)(=O)Nc3nc(C)cc(C)n3)cc2)c1	n	n	n	2.1µM
CSc1ccc(C2c3[nH]c4ccccc4c3CCN2C(=O)c2cc(C)n(C)n2)cc1 (stereo not drawn)	n	u	x	n
NS(=O)(=O)c1ccc(CNC(=O)c2cc(=O)c3cc(Cl)ccc3o2)cc1	n	x	n	n
CCOC(=O)c1sc(NC(=O)c2cccs2)nc1C	n	n	n	n
CC(C)(C)S(=O)(=O)c1ccccc1C(=O)O	n	n	n	9.28µM
CCOC(=O)c1c(NC(=O)c2ccc(Br)o2)sc(C)c1CC	n	n	n	n
O=C(N/N=C\c1cc(Br)ccc1O)c1ccc(S(=O)(=O)N2CCCCC2)cc1	u	5.22µM	n	n
C1CCN(c2c3c(nc4nnnn24)CCCC3)CC1	n	n	n	10.4µM
CN1CCN(C2=Cc3ccccc3Sc3cc(F)c(F)cc32)CC1	n	6.57µM	u	u
CC(C)C(CCNC(=O)CC(Cc1ccccc1)c1ccco1)c1ccco1 (stereo not drawn)	n	u	n	13.1µM
Cc1cc(OC(C)C(=O)Nc2ccncc2)ccc1Cl (stereo not drawn)	n	u	n	9.3µM
COc1ccccc1OCCCn1cc(C(=O)C2CC2)c2ccccc21	n	11.7µM	n	u
Cc1c(Cl)cccc1NC(=O)COC(=O)c1c2c(nc3ccccc13)CCN(Cc1ccccc1)C2	n	13.1µM	n	2.94µM
Cc1cc(C)n(-c2cc(N3CCN(S(=O)(=O)c4ccc(Br)cc4)CC3)ccc2[N+](=O)[O-])n1	n	u	n	u
COc1ccc(CC(=O)Nc2ccccc2NC(=O)Cc2ccc(OC)cc2)cc1	n	6.57µM	n	n
Cc1snc2sc(C(=O)c3ccc(F)cc3)c(N)c12	n	n	n	n
COc1cccc(-n2c(-c3ccco3)nc3nc4ccccc4nc32)c1	n	n	n	3.3µM
O=C1CCCC(O)=C1N=Nc1c(Cl)cc(Cl)cc1Cl	n	n	n	n
COC(=O)C1=C(c2ccc(F)cc2OCc2ccccc2)C[C@@H]2CC[C@H]1N2C(=O)NC(C)C	n	9.28µM	n	u

Assay outcomes from PubChem BioAssay.
